Measurements as given in PubChem BioAssay AID504523 (Broad Institute, 2011).
Screen size: about 340,000 compounds; about 490 (0.14%) were called active. Rule as the data show it: active = inhibition above about 12%; inconclusive = no clear call, values can overlap the other calls; inactive = below about 7.3%. This excerpt belongs to a sample that is enriched for actives.

target: Kelch-like ECH-associated protein 1 (Homo sapiens) (UniProt Q14145); assay: disruptors of Keap1 binding to Nrf2 – biochemical, fluorescence polarization, single point, primary screen (AID 504523); conditions: Keap1 Kelch-Nrf2 peptide fluorescence polarization, 1536-well; at 9.4 µM; active compounds read high;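 also: human Keap1 Kelch domain with fluorescein labeled Nrf2 9mer peptide probe; 0% = neutral control wells and 100% = peptide positive control; higher means more block of Keap1 binding to Nrf2 peptide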
Sequence (Q14145 whole entry, looked up, the tested form may be a part): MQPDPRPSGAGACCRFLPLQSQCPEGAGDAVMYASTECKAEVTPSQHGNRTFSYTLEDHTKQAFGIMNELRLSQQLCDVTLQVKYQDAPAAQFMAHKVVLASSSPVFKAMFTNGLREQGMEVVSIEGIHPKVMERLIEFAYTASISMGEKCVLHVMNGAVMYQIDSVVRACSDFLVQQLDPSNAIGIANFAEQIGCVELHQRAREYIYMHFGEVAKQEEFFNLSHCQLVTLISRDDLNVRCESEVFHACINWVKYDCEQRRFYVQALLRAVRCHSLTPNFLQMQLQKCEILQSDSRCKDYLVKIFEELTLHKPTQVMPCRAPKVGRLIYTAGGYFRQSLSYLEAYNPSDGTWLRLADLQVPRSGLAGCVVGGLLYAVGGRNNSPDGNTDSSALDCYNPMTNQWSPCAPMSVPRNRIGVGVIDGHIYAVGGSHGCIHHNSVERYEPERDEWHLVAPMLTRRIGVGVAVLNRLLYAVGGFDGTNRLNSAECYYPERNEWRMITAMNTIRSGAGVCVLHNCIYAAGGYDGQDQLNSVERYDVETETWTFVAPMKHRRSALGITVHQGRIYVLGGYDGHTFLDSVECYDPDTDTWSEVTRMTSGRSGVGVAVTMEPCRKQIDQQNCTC

Compound | inhibition
S=c1nc2ccccc2c2nc(-c3cccnc3)[nH]n12 | -0.541% (inactive)
COc1ccc(-c2nonc2NC(=O)c2oc3ccc(F)cc3c2C)cc1OC | 4.52% (inactive)
O=C1CC(C(F)(F)C(F)(F)C(F)(F)C(F)(F)F)=Nc2ccccc2N1 | -1.59% (inactive)
CCSc1nc(C)c(CCOc2cccc(C)c2)c(=O)[nH]1 | 1.88% (inactive)
COc1ccccc1CNC(=O)C1Cc2ccccc2C(=O)O1 (stereo not given) | 0.554% (inactive)
O=C(CSc1n[nH]c(-c2cccs2)n1)N1CCCCC1 | -2.81% (inactive)
CCCC(=O)Nc1ccc(C(=O)NCCCn2ccnc2)cc1 | 6% (active)
Cc1nn(C)c(C)c1Sc1ccccc1N | -2.63% (inactive)
CC[C@H]1OC(=O)[C@H](C)[C@@H](O[C@H]2C[C@@](C)(OC)[C@@H](O)[C@H](C)O2)[C@H](C)[C@@H](O[C@@H]2O[C@H](C)C[C@H](N(C)C)[C@H]2O)[C@](C)(O)C[C@@H](C)[C@@H]2N[C@@H](COCCOC)O[C@H]([C@H]2C)[C@]1(C)O | 1.21% (inactive)
O=C1CC(Cc2ccccc2)C(=O)N1c1ccc(Cl)cn1 (stereo not given) | -0.813% (inactive)
c1ccc2c(c1)OCCOCCOCCO2 | 1.51% (inactive)
COc1ccc(Nc2nc(-c3cccnc3)nc3ccccc23)cn1 | 20.8% (active)
Brc1ccc(C2=CC(c3ccco3)n3ncnc3N2)cc1 (stereo not given) | 36.1% (active)
COc1ccc(C(CNC(=O)c2cc(S(=O)(=O)Nc3cccc(C)c3)ccc2C)N2CCCC2)cc1 (stereo not given) | -2.75% (inactive)
COC1=CC(=O)OC(C)(c2ccccc2)C1 (stereo not given) | 1.18% (inactive)
CCCC1OC23CCCCC2C(C#N)(C#N)C1(C#N)C(=N)O3 (stereo not given) | 20.6% (active)
CCCCNC(=O)C1CCCN(S(=O)(=O)c2ccc(S(=O)(=O)NCC(C)C)cc2)C1 (stereo not given) | -0.397% (inactive)
CCCC(NC(=O)c1ccccc1)c1nc2ccccc2n1Cc1ccc(C(=O)OC)o1 (stereo not given) | -2.49% (inactive)
COc1cc(/C=N/N=C(\N)c2nonc2N)cc(OC)c1OC | 1.13% (inactive)
C=C(C)C1CC=C(C)/C(=N\NC(=O)CNc2ccccc2OC)C1 (stereo not given) | 0.164% (inactive)
COc1ccc(C2c3ccc(O)cc3Oc3ncn(CCCO)c(=N)c32)cc1OC (stereo not given) | 28.8% (active)
Cc1ccc(CNC(=O)C2(C(F)(F)F)C/C(=C\Cc3ccccc3)CCCO2)o1 (stereo not given) | -4.24% (inactive)
COc1ccc(Cl)cc1NC(=O)CN(C)C(=O)c1ccc2n[nH]nc2c1 | 0.863% (inactive)

Compound | inhibition
CC(O)c1ccc(OCCN(C)c2ccccn2)cc1 (stereo not given) | 2.21% (inactive)
COC(=O)c1ccc(COC(=O)c2c(C)nn(Cc3ccccc3Cl)c2Cl)o1 | 5.7% (inactive)
O=C(CCc1ccccc1)NNc1ccc(F)cc1 | 12.6% (active)
CSCC[C@H](NC(=O)NCCc1ccc(F)cc1)C(=O)O | 1.87% (inactive)
Cc1ccc2nc(NC(=O)C3CSC4(C)CCC(=O)N34)sc2c1 (stereo not given) | -0.772% (inactive)
CC1(C)CC(=O)C(N=Nc2c(F)cccc2F)=C(O)C1 | 37.8% (active)
C=CCn1c(SCc2cccc(F)c2)nc2cc(C(=O)N3CCC(C(N)=O)CC3)ccc2c1=O | -4.14% (inactive)
CC(C)(C)OC(=O)C[C@@H]1C/C=C\C[C@@H](CC(=O)N[C@@H](CO)Cc2ccccc2)C(=O)N2CCC[C@H]2COC1=O | 5.12% (inactive)
CC1(C)CC(=O)C(N=Nc2ccc(S(=O)(=O)N3CCCCCC3)cc2)=C(O)C1 | 5.03% (inactive)
CC(C)(C)c1ccc(CCC2OCC(CN3CCOCC3)O2)cc1 (stereo not given) | 3.61% (inactive)
CCN(CC)CCCC(C)n1c2nc(=O)[nH]c(=O)c-2nc2cc(Cl)ccc21 (stereo not given) | 152% (active)
CCOc1cc(C2C(C(=O)OC(C)C)=C(C)NC3=C2C(=O)CCC3)cc([N+](=O)[O-])c1O (stereo not given) | -4.98% (inactive)
CN(C)c1ccc(C(=S)N2CCN(C(=S)Nc3ccc(Cl)cc3)CC2)cc1 | 1.08% (inactive)
Cn1c(=O)c2c(SCC(=O)N3CCOCC3)nc(C3CC3)nc2n(C)c1=O | -7.01% (inactive)
CCOC(=O)c1nn(-c2cccc(C)c2)cc1C(=O)c1ccccc1 | 3.24% (inactive)
Cc1ccc(Nc2cc(C)nc3c(C)ccc([N+](=O)[O-])c23)cc1 | -0.384% (inactive)
COc1cc(NS(=O)(=O)c2ccc(NC(=O)CN3C(=O)c4ccccc4C3=O)cc2)ncn1 | -2.44% (inactive)
C/C(=N/NC(=S)Nc1ccccc1)c1ccc2c(c1)OCO2 | -4.81% (inactive)
Cc1ccc(CC2CC(=O)N(c3nc(C)cc(C)n3)C2=O)cc1 (stereo not given) | 1.11% (inactive)
O=C(CCc1ccccc1)NNC(=O)COc1ccc(Cl)cc1 | -4.48% (inactive)
COC(=O)c1sc(N)c(C(=O)OC)c1COC(=O)CNS(=O)(=O)c1ccc(C)cc1 | 2.32% (inactive)
Nc1ccccc1SC(C[N+](=O)[O-])c1ccccc1 (stereo not given) | -4.52% (inactive)
Cc1ccnc(NC(=O)C2CCN(S(=O)(=O)c3c(C)c(C)cc(C)c3C)CC2)c1 | -1.09% (inactive)

Compound | inhibition
CC(C)C(NS(=O)(=O)c1cccs1)C(=O)Nc1nc(C(C)(C)C)cs1 (stereo not given) | 1.11% (inactive)
c1ccc(CN=C2Nc3ccccc3CS2)nc1 | -0.423% (inactive)
CC(C)=N/N=C1/NC(=O)C(Cc2ccccc2)S1 (stereo not given) | -5.03% (inactive)
CC1(C)CC(=O)C(C2=NC(C)(C)Cc3ccccc32)=C(O)C1 | -1.79% (inactive)
CCCCCNC(=O)C1c2ccccc2Oc2ccccc21 | -1.43% (inactive)
CC(Sc1nnc(C2CC2)n1C1CC1)C(=O)Nc1ccc(C(N)=O)cc1 (stereo not given) | -1.4% (inactive)
CSCC[C@H](NC(=O)CCCn1nnc2ccccc2c1=O)C(=O)O | -3.2% (inactive)
Cc1ccc2c(c1)N(CC(=O)N1CCC(C)CC1)C(=O)c1cccnc1O2 | -0.762% (inactive)
Nc1c(C(=O)O)cnn1-c1ccccc1 | 1.79% (inactive)
CN1c2ccc([N+](=O)[O-])cc2C(C)(C)C12C=Cc1cc(C(=O)O)ccc1O2 (stereo not given) | 4.39% (inactive)
c1ccc(-c2cn3c(n2)CCc2ccc4cccnc4c2-3)cc1 | 0.967% (inactive)
COCCOC(=O)c1sc(=S)n(CCOC)c1N | -0.978% (inactive)
CC(=O)NS(=O)(=O)c1ccc2c(c1)Cc1cc(S(=O)(=O)NC(C)=O)ccc1-2 | -4.15% (inactive)
Cc1cccc(NS(=O)(=O)c2ccc(C)c(C(N)=O)c2)c1 | -6.17% (inactive)
O=C(NC(=O)N1CCSCC1)c1c(Cl)cccc1Cl | -0.262% (inactive)
O=C1c2ccccc2S(=O)(=O)c2cc(N3CCN(c4ccccn4)CC3)ccc21 | 3.87% (inactive)
COc1ccccc1CCNC(=O)CN1C(=O)NC2(CCCC2)C1=O | -5.6% (inactive)
O=C(O)CC(Cn1cnnn1)c1ccccc1 (stereo not given) | 20.2% (active)
CCCCC(=O)Nc1ccc(C(=O)NCCCn2ccnc2)cc1 | -4.02% (inactive)
O=C1CC(Cc2ccc(Cl)cc2)C(=O)N1c1cc(Cl)ccn1 (stereo not given) | 40.7% (active)
CN(C(=O)CC1C(=O)NCCN1Cc1ccc(F)cc1Cl)C1CCCCC1 (stereo not given) | -12.6% (inactive)
COc1ccc(C2C(C#N)=C(N)Oc3cc(N)ccc32)cc1OC (stereo not given) | -3.33% (inactive)
O=C(Cc1ccc(Cl)cc1)NCc1nc(-c2ccccc2)no1 | -0.917% (inactive)

Compound | inhibition
CN(Cc1nc2ccccc2c(=O)[nH]1)Cc1cc(=O)oc2ccc3ccccc3c12 | -4.19% (inactive)
COc1ccc(N2C(=O)C(O)C2c2ccc(C)cc2)cc1 (stereo not given) | -3.41% (inactive)
O=C(C[n+]1cc(Br)cc2ccccc21)c1ccc(F)cc1 | -7.79% (inactive)
COc1cccc(CN2CCNC(=O)C2CC(=O)N(C)CCc2ccccn2)c1 (stereo not given) | -0.18% (inactive)
COc1cc(OC)c(S(=O)(=O)Nc2ccccc2C(=O)O)cc1S(=O)(=O)Nc1ccccc1C(=O)O | 15.6% (active)
O=C(Nc1cccc2c1N(C(=O)c1ccco1)CCC2)c1ccco1 | 0.867% (inactive)
CCOC(=O)c1c(NC(=O)CSc2nnc(CNc3ccc(C)cc3C)o2)sc(C)c1C | 3.69% (inactive)
CCOC(=O)C1(Cc2ccc(Cl)cc2)CCN(C(=O)C2=NNC(=O)CC2)CC1 | 0.91% (inactive)
COc1ccc(S(=O)(=O)N2C[C@H]3CON(C)[C@H]3C[C@H]2c2cccc(Br)c2)cc1 | -1.34% (inactive)
COc1cccc(CC(=O)N2CCCC(CCC(=O)N3CCN(c4ccccn4)CC3)C2)c1 (stereo not given) | 2.29% (inactive)
O=C(c1c(F)cccc1Cl)N1CCN(S(=O)(=O)c2ccc3c(c2)OCCCO3)CC1 | -0.841% (inactive)
Cc1ccc(F)cc1NC(=O)N1CCCN(c2ccc(C(F)(F)F)cn2)CC1 | -5.94% (inactive)
COc1cc(OC)cc(C(=O)NCCCn2ccnc2)c1 | -6.37% (inactive)
O=C1C(=O)N(CCN2CCOCC2)C(c2ccccn2)/C1=C(/O)c1ccc(Cl)cc1 (stereo not given) | -6.66% (inactive)
Cc1nc(SCC(=O)NC2CCCCC2C)c(C#N)c(C)c1C (stereo not given) | -1.86% (inactive)
O=S(=O)(Nc1ccccc1)c1ccc(NS(=O)(=O)c2cccs2)cc1 | -1.45% (inactive)
O=C1[C@H]2[C@@H](c3ccc(F)cc3)N3C(=O)N(c4ccc(C(F)(F)F)cc4)C(=O)[C@@]3(Cc3ccccc3)[C@H]2C(=O)N1C1CCCCC1 | -3.09% (inactive)
Cn1c(CCNS(=O)(=O)c2ccc(F)cc2)nnc1SCc1cccnc1 | -1.02% (inactive)
O=C(NCc1ccncc1)C(=O)NCc1ccco1 | -3.77% (inactive)
CC1(C)C(C=C(Cl)Cl)C1C(=O)NC(O)C(=O)c1ccccc1 (stereo not given) | 1.65% (inactive)
CN(CC(=O)Nc1ccc(C(N)=O)cc1)S(=O)(=O)c1ccc2c(c1)OCCO2 | -4.93% (inactive)
